PubChem BioAssay (NCATS)
“And” between values parts separate entries of the source, which are not always exact repeats. Equal entries are not always repeated. Records with an inconclusive call do not appear. The source made the active and inactive calls. Calls follow the shape of the dose curve; as a rule, active = well fitted inhibition curve with a large enough effect; inconclusive = small, poorly fitted or top-dose-only effect; inactive = flat fitted curve, though single readings scatter.

Columns and labels:
Assay in all cases: Cytotoxic Profiling of Annotated Libraries Using Quantitative High-Throughput Screening (AID 1296008); also: nearly all actives have a fitted effect of over 60% in size
Conditions in all cases: Five cell lines viability, CellTiter-Glo ATP luminescence, 48-72 h; max response: stronger effect = lower value
CRL-7250 = normal cell line; test system: CRL-7250
Procedure, shortened: (§1)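 Cytotoxicity was measured as CellTiter-Glo ATP luminescence, read after 10 min at room temperature. Compound treatment of the cells lasted 48 or 72 hr at 37 degrees Celsius in a qHTS format.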

HEK293 = test system: HEK293
Procedure, shortened: as §1

HaCat = test system: HaCat
Procedure, shortened: as §1

KB-3-1 = test system: KB-3-1
Procedure, shortened: as §1

NIH3T3 = test system: NIH3T3
Procedure, shortened: as §1
% is scaled to controls: 0 for no effect and ±100 for the full control effect; potency is read from the fitted curve at half-maximal effect.

Cc1c[nH]c(C=C2C(=O)Nc3ccccc32)c1CCC(=O)O
active: Potency (CRL-7250) 6.62 µM | Potency (HEK293) 3.32 µM
inactive: outcome (HaCat) | max response (KB-3-1) -13.5% | max response (NIH3T3) -18.5%

Nc1ncnc2c1ncn2[C@@H]1O[C@H](CO)C[C@@H]1O
inactive: max response (CRL-7250) -11.4% | max response (HEK293) -3.58% | max response (HaCat) -0.663% | outcome (KB-3-1) | max response (NIH3T3) -2.75%

Nc1ncnc2c1ncn2[C@@H]1O[C@@H](CO)[C@H](O)[C@H]1O
inactive: outcome (CRL-7250) | outcome (HEK293) | outcome (HaCat) | outcome (KB-3-1) | max response (NIH3T3) -24.9%

c1cc(-c2sc(-c3ccncc3)c(-c3ccncc3)c2-c2ccncc2)ccn1
inactive: max response (CRL-7250) -2.98% | max response (HEK293) -5.01% | outcome (HaCat) | max response (KB-3-1) 6.28% | max response (NIH3T3) 4.17%

O=c1c(O)c(-c2ccc(O)cc2)oc2cc(O)cc(O)c12
inactive: outcome (CRL-7250) | outcome (HEK293) | max response (HaCat) -4.55% | outcome (KB-3-1) | max response (NIH3T3) -2.9%

CN1[C@@H]2CCC[C@@H]1CC(NC(=O)c1nn(C)c3ccccc13)C2 (stereo not given in full)
inactive: max response (CRL-7250) -0.159% | max response (HEK293) -2.4% | max response (HaCat) -5.72% | max response (KB-3-1) 1.46% | max response (NIH3T3) 0.235%

CN(C)c1cc(NC(=O)CNC(C)(C)C)c(O)c2c1C[C@@H]1C[C@H]3[C@H](N(C)C)C(=O)C(C(N)=O)=C(O)[C@@]3(O)C(=O)C1=C2O
inactive: max response (CRL-7250) -28.8% | max response (HEK293) 4.51% | max response (HaCat) 1.33% | max response (KB-3-1) -10.5% | max response (NIH3T3) -1.41%

CO[C@H]1C[C@@H]2CC[C@@H](C)[C@@](O)(O2)C(=O)C(=O)N2CCCC[C@@H]2C(=O)O[C@H]([C@@H](C)C[C@@H]2CC[C@H](O)[C@H](OC)C2)CC(=O)[C@H](C)C=C(C)[C@@H](O)[C@@H](OC)C(=O)[C@H](C)C[C@H](C)C=CC=CC=C1C
inactive: max response (CRL-7250) -19.3% | max response (HEK293) -97.2% | outcome (HaCat) | max response (KB-3-1) -8.34% | outcome (NIH3T3) inactive; activator

COCCOc1nc(-c2ccc(Cl)c(Cl)c2)n(-c2ccc(NC(=O)CCl)cc2)n1
inactive: outcome (HaCat)
active: Potency (CRL-7250) 6.62 µM | Potency (HEK293) 3.72 µM and 4.61 µM | Potency (KB-3-1) 18.7 µM | Potency (NIH3T3) 4.11 µM

COC1CCC(N(C(=O)C2CCC(C)CC2)c2cc(C3=CCCCC3)sc2C(=O)O)CC1 (stereo not given)
inactive: max response (CRL-7250) -4.75% | max response (HEK293) -22.6% | max response (HaCat) -16% | max response (KB-3-1) -3.16% | max response (NIH3T3) -0.413%

O=C(CCc1ccc(O)cc1)c1c(O)cc(O)cc1O[C@@H]1O[C@H](CO)[C@H](O)[C@H](O)[C@H]1O
inactive: max response (CRL-7250) -9.67% | max response (HEK293) 1.98% | max response (HaCat) -1.37% | max response (KB-3-1) 1.32% | max response (NIH3T3) -7.96%

COc1cc(NC(=O)c2ccc(-c3ccc(Cl)cc3)o2)cc(OC)c1
inactive: outcome (CRL-7250) | max response (HEK293) 2.11% | outcome (HaCat) | max response (KB-3-1) 5.65% | max response (NIH3T3) 1.05%

CCC(CC)[C@H](NC(C)=O)[C@@H]1[C@H](O)[C@@H](C(=O)O)C[C@@H]1N=C(N)N
inactive: max response (CRL-7250) 2.58% | max response (HEK293) -9.34% | outcome (HaCat) | max response (KB-3-1) 7.98% | outcome (NIH3T3)

COc1ccc(-c2cc(=O)c3c(O)cc(O)cc3o2)cc1O
inactive: outcome (CRL-7250) | max response (HEK293) -3.68% | max response (HaCat) 3.57% | max response (KB-3-1) -19.6% | max response (NIH3T3) -2.97%

O=C1C[C@@H](c2ccc(O)cc2)Oc2cc(O)cc(O)c21
inactive: max response (CRL-7250) -1.31% | max response (HEK293) -0.968% | max response (HaCat) 2.46% | max response (KB-3-1) 7.82% | max response (NIH3T3) 1.63%

C[C@]12CCC3c4ccc(O)cc4CCC3C1CCC2=O (stereo not given in full)
inactive: max response (CRL-7250) -16.8% | max response (HEK293) -11.3% | max response (HaCat) -11.3% | max response (KB-3-1) 7.4% | max response (NIH3T3) -7.72%

CC(=O)Nc1ccc([C@H](C)C(=O)Nc2ncc(C(C)C)s2)cc1
active: Potency (CRL-7250) 2.35 µM and 1.84 µM | Potency (HEK293) 4.69 µM and 4.11 µM | Potency (HaCat) 10.5 µM and 18.4 µM | Potency (KB-3-1) 5.17 µM | Potency (NIH3T3) 8.33 µM and 9.2 µM

CC(=Cc1ccccc1)C=C1SC(=S)N(CC(=O)O)C1=O
inactive: max response (CRL-7250) -0.535% | max response (HEK293) -4.91% | outcome (HaCat) | max response (KB-3-1) -2.93% | outcome (NIH3T3)

O=C(Nc1cc(Cl)cc2c1[nH]c1cnccc12)c1cccnc1
inactive: max response (CRL-7250) -0.841% | max response (HEK293) 3.08% | max response (HaCat) -0.0712% | max response (KB-3-1) -1.81% | max response (NIH3T3) 2.41%

CC=CC(=O)N(CC)c1ccccc1C
inactive: max response (CRL-7250) -6.43% | outcome (HEK293) | outcome (HaCat) | max response (KB-3-1) 2.01% | max response (NIH3T3) 3.96%

C=C1C(=O)OC(CCCCCCCC)C1C(=O)O (stereo not given)
inactive: outcome (CRL-7250) | outcome (HEK293) | outcome (HaCat) | max response (KB-3-1) -17.3% | max response (NIH3T3) 2.38%
